The whole screen tested about 5,500 compounds, of which about 2,000 (36%) were called active. Roughly 18% stayed inconclusive and do not appear here. Some of the results follow. Values without a mark were called inactive. No stated cut-off is given here; in the data, active means normalized growth mostly below about 0.91 (no sharp cut-off); inconclusive means no clear call, values can overlap the other calls; inactive means mostly above about 0.92.
Assay: chemical genetic growth profiling, strain panel (AID 1159580);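 further: tested at 20 µM; growth read once vehicle control cultures reached saturation at 30 °C; 1 = growth at the plate median or of vehicle wells; lower values mean less growth of the strain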
Details: growth OD
[1] = S. cerevisiae deletion strains, locus YAL013W, strain DEP1, active compounds read low
[2] = S. cerevisiae deletion strains, locus YBR229C, strain ROT2, active compounds read low
[3] = S. cerevisiae deletion strains, locus YDL101C, strain DUN1, active compounds read low
[4] = S. cerevisiae deletion strains, locus YDR150W, strain NUM1, active compounds read low
[5] = S. cerevisiae deletion strains, locus YEL061C, strain CIN8, active compounds read low
[6] = S. cerevisiae deletion strains, locus YGR078C, strain PAC10, active compounds read low
[7] = S. cerevisiae deletion strains, locus YHR030C, strain SLT2, active compounds read low
[8] = S. cerevisiae deletion strains, locus YHR087W, strain rtc3, active compounds read low
[9] = S. cerevisiae deletion strains, locus YJL187C, strain SWE1, active compounds read low
[10] = S. cerevisiae deletion strains, locus YJR043C, strain POL32, active compounds read low
[11] = S. cerevisiae deletion strains, locus YJR075W, strain HOC1, active compounds read low
[12] = S. cerevisiae deletion strains, locus YLR039C, strain RIC1, active compounds read low
[13] = S. cerevisiae deletion strains, locus YLR058C, strain SHM2 (second series), active compounds read low
[14] = S. cerevisiae deletion strains, locus YLR085C, strain ARP6, active compounds read low
[15] = S. cerevisiae deletion strains, locus YLR262C, strain YPT6, active compounds read low
[16] = S. cerevisiae deletion strains, locus YML094W, strain GIM5, active compounds read low
[17] = S. cerevisiae deletion strains, locus YMR219W, strain ESC1, active compounds read low
[18] = S. cerevisiae deletion strains, locus YMR263W, strain SAP30, active compounds read low
[19] = S. cerevisiae deletion strains, locus YMR307W, strain GAS1, active compounds read low
[20] = S. cerevisiae deletion strains, locus YNL153C, strain GIM3, active compounds read low
[21] = S. cerevisiae deletion strains, locus YNL298W, strain CLA4 (second series), active compounds read low
[22] = S. cerevisiae deletion strains, locus YNL322C, strain KRE1, active compounds read low
[23] = S. cerevisiae deletion strains, locus YNR030W, strain Alg12, active compounds read low
[24] = S. cerevisiae deletion strains, locus YPL055C, strain LGE1, active compounds read low
[25] = S. cerevisiae deletion strains, locus YPL241C, strain CIN2, active compounds read low
[26] = S. cerevisiae deletion strains, locus YPR135W, strain CTF4, active compounds read low

SMILES: CCCc1cc(C(=O)Nc2ccc(N(CC)CC)cc2)nn1-c1ccccc1
- normalized growth [1]: 0.98
- normalized growth [2]: 0.983
- normalized growth [3]: 0.981
- normalized growth (S. cerevisiae deletion strains, locus YDL134C, strain PPH21, active compounds read low): 0.873 (active)
- normalized growth [4]: 0.966
- normalized growth [5]: 0.895 (active)
- normalized growth [6]: 0.975
- normalized growth [7]: 0.276 (active)
- normalized growth [8]: 0.981
- normalized growth [9]: 0.991
- normalized growth [10]: 0.973
- normalized growth [11]: 0.967
- normalized growth (S. cerevisiae deletion strains, locus YKL190W, strain CNB1, active compounds read low): 0.96
- normalized growth [12]: 1
- normalized growth [13]: 0.982
- normalized growth [14]: 0.813
- normalized growth [15]: 0.915
- normalized growth [16]: 0.911
- normalized growth [17]: 0.999
- normalized growth [18]: 0.991
- normalized growth [19]: 0.275 (active)
- normalized growth [20]: 0.987
- normalized growth [21]: 0.884
- normalized growth [22]: 0.991
- normalized growth [23]: 0.89
- normalized growth (S. cerevisiae deletion strains, locus YOL006C, strain TOP1, active compounds read low): 0.626 (active)
- normalized growth [24]: 0.973
- normalized growth [25]: 0.92
- normalized growth [26]: 0.718
- normalized growth (S. cerevisiae strains, strain wild type, active compounds read low): 0.922

SMILES: C(=NC(N=Cc1ccccc1)c1ccccc1)c1ccccc1 (centres undefined)
- normalized growth (S. cerevisiae deletion strains, locus YAR019C, strain CDC15, active compounds read low): 0.983
- normalized growth (S. cerevisiae deletion strains, locus YBL105C, strain PKC1, active compounds read low): 0.991
- normalized growth (S. cerevisiae deletion strains, locus YBR135W, strain CKS1, active compounds read low): 0.986
- normalized growth (S. cerevisiae deletion strains, locus YBR136W, strain MEC1, active compounds read low): 0.977
- normalized growth (S. cerevisiae deletion strains, locus YBR160W, strain CDC28, active compounds read low): 0.989
- normalized growth (S. cerevisiae deletion strains, locus YDL017W, strain CDC7, active compounds read low): 0.99
- normalized growth (S. cerevisiae deletion strains, locus YDL028C, strain MPS1, active compounds read low): 0.984
- normalized growth [3]: 0.994
- normalized growth (S. cerevisiae deletion strains, locus YDL108W, strain KIN28, active compounds read low): 0.976
- normalized growth (S. cerevisiae deletion strains, locus YDL132W, strain cdc53, active compounds read low): 0.992
- normalized growth (S. cerevisiae deletion strains, locus YDL214C, strain PRR2, active compounds read low): 0.956
- normalized growth (S. cerevisiae deletion strains, locus YDR052C, strain DBF4, active compounds read low): 0.989
- normalized growth (S. cerevisiae deletion strains, locus YDR054C, strain cdc34, active compounds read low): 0.991
- normalized growth (S. cerevisiae deletion strains, locus YDR226W, strain ADK1, active compounds read low): 0.992
- normalized growth (S. cerevisiae deletion strains, locus YDR477W, strain SNF1, active compounds read low): 0.963
- normalized growth (S. cerevisiae deletion strains, locus YER123W, strain YCK3, active compounds read low): 0.937
- normalized growth (S. cerevisiae deletion strains, locus YER133W, strain GLC7, active compounds read low): 0.971
- normalized growth (S. cerevisiae deletion strains, locus YFL009W, strain cdc4, active compounds read low): 0.992
- normalized growth (S. cerevisiae deletion strains, locus YFL029C, strain CAK1, active compounds read low): 0.981
- normalized growth (S. cerevisiae deletion strains, locus YFR003C, strain YPI1, active compounds read low): 0.989
- normalized growth (S. cerevisiae deletion strains, locus YFR019W, strain FAB1, active compounds read low): 0.962
- normalized growth (S. cerevisiae deletion strains, locus YFR028C, strain CDC14, active compounds read low): 0.995
- normalized growth (S. cerevisiae deletion strains, locus YGR040W, strain KSS1, active compounds read low): 0.958
- normalized growth (S. cerevisiae deletion strains, locus YGR052W, strain FMP48, active compounds read low): 1.03
- normalized growth (S. cerevisiae deletion strains, locus YGR092W, strain DBF2, active compounds read low): 0.974
- normalized growth [7]: 0.919
- normalized growth (S. cerevisiae deletion strains, locus YHR079C, strain IRE1, active compounds read low): 0.934
- normalized growth (S. cerevisiae deletion strains, locus YHR082C, strain KSP1, active compounds read low): 0.986
- normalized growth (S. cerevisiae deletion strains, locus YHR205W, strain SCH9, active compounds read low): 0.894
- normalized growth (S. cerevisiae deletion strains, locus YIL147C, strain SLN1, active compounds read low): 0.984
- normalized growth (S. cerevisiae deletion strains, locus YJL095W, strain BCK1, active compounds read low): 0.918
- normalized growth (S. cerevisiae deletion strains, locus YJL128C, strain PBS2, active compounds read low): 0.961
- normalized growth (S. cerevisiae deletion strains, locus YJL157C, strain FAR1, active compounds read low): 0.977
- normalized growth (S. cerevisiae deletion strains, locus YJR016C, strain ILV3, active compounds read low): 0.997
- normalized growth (S. cerevisiae deletion strains, locus YJR066W, strain TOR1 (second series), active compounds read low): 0.937
- normalized growth (S. cerevisiae deletion strains, locus YJR066W, strain TOR1, active compounds read low): 0.973
- normalized growth (S. cerevisiae deletion strains, locus YKL048C, strain ELM1, active compounds read low): 0.957
- normalized growth (S. cerevisiae deletion strains, locus YKL067W, strain YNK1, active compounds read low): 0.956
- normalized growth (S. cerevisiae deletion strains, locus YKL101W, strain HSL1, active compounds read low): 0.941
- normalized growth (S. cerevisiae deletion strains, locus YKL193C, strain SDS22, active compounds read low): 0.995
- normalized growth (S. cerevisiae deletion strains, locus YKL203C, strain TOR2, active compounds read low): 1.02
- normalized growth (S. cerevisiae deletion strains, locus YLR113W, strain HOG1, active compounds read low): 0.856 (active)
- normalized growth (S. cerevisiae deletion strains, locus YLR133W, strain CKI1, active compounds read low): 0.958
- normalized growth (S. cerevisiae deletion strains, locus YLR403W, strain SFP1, active compounds read low): 0.945
- normalized growth (S. cerevisiae deletion strains, locus YML070W, strain DAK1, active compounds read low): 0.947
- normalized growth (S. cerevisiae deletion strains, locus YMR001C, strain CDC5, active compounds read low): 0.995
- normalized growth (S. cerevisiae deletion strains, locus YMR205C, strain PFK2 (second series), active compounds read low): 0.953
- normalized growth (S. cerevisiae deletion strains, locus YMR277W, strain FCP1, active compounds read low): 0.998
- normalized growth (S. cerevisiae deletion strains, locus YNL006W, strain LST8, active compounds read low): 0.994
- normalized growth (S. cerevisiae deletion strains, locus YNL020C, strain ARK1, active compounds read low): 0.966
- normalized growth (S. cerevisiae deletion strains, locus YNL161W, strain CBK1, active compounds read low): 0.992
- normalized growth (S. cerevisiae deletion strains, locus YNL183C, strain NPR1, active compounds read low): 0.946
- normalized growth (S. cerevisiae deletion strains, locus YNL207W, strain RIO2, active compounds read low): 0.983
- normalized growth (S. cerevisiae deletion strains, locus YNL222W, strain SSU72, active compounds read low): 0.99
- normalized growth (S. cerevisiae deletion strains, locus YNL307C, strain MCK1 (second series), active compounds read low): 0.964
- normalized growth (S. cerevisiae deletion strains, locus YOL078W, strain AVO1, active compounds read low): 0.992
- normalized growth (S. cerevisiae deletion strains, locus YOL136C, strain PFK27, active compounds read low): 0.968
- normalized growth (S. cerevisiae deletion strains, locus YOR061W, strain CKA2, active compounds read low): 0.942
- normalized growth (S. cerevisiae deletion strains, locus YOR119C, strain RIO1, active compounds read low): 0.972
- normalized growth (S. cerevisiae deletion strains, locus YOR231W, strain MKK1, active compounds read low): 0.911
- normalized growth (S. cerevisiae deletion strains, locus YOR329C, strain SCD5, active compounds read low): 0.989
- normalized growth (S. cerevisiae deletion strains, locus YPL031C, strain PHO85, active compounds read low): 0.962
- normalized growth (S. cerevisiae deletion strains, locus YPL153C, strain RAD53, active compounds read low): 0.955
- normalized growth (S. cerevisiae deletion strains, locus YPL204W, strain HRR25, active compounds read low): 0.976
- normalized growth (S. cerevisiae deletion strains, locus YPL209C, strain IPL1, active compounds read low): 0.99
- normalized growth (S. cerevisiae deletion strains, locus YPL256C, strain CLN2, active compounds read low): 0.913
- normalized growth (S. cerevisiae deletion strains, locus YPR025C, strain CCL1, active compounds read low): 0.991
- normalized growth (S. cerevisiae deletion strains, locus YPR106W, strain ISR1, active compounds read low): 0.99
- normalized growth (S. cerevisiae deletion strains, locus YPR111W, strain DBF20, active compounds read low): 0.985
- normalized growth (S. cerevisiae deletion strains, strain NNK1, active compounds read low): 0.981
- normalized growth (S. cerevisiae deletion strains, strain TSCII, active compounds read low): 0.991

SMILES: O=C(NC(c1ccccc1)C(N=Cc1ccccc1)c1ccccc1)c1ccccc1 (centres undefined)
- normalized growth [1]: 1
- normalized growth [2]: 1.02
- normalized growth (S. cerevisiae deletion strains, locus YCL061C, strain MRC1, active compounds read low): 1.02
- normalized growth [3]: 1
- normalized growth [4]: 0.959
- normalized growth [5]: 1.03
- normalized growth [6]: 1.01
- normalized growth (S. cerevisiae deletion strains, locus YGR229C, strain SMI1, active compounds read low): 1.02
- normalized growth [7]: 1.05
- normalized growth [8]: 1
- normalized growth [9]: 1.02
- normalized growth [10]: 1.02
- normalized growth [11]: 1.01
- normalized growth [12]: 1.04
- normalized growth [13]: 1.03
- normalized growth [14]: 1.03
- normalized growth [15]: 1.1
- normalized growth [16]: 1.01
- normalized growth [17]: 1.01
- normalized growth [18]: 0.978
- normalized growth [19]: 0.999
- normalized growth [20]: 0.998
- normalized growth [21]: 1.05
- normalized growth [22]: 1
- normalized growth [23]: 1.02
- normalized growth [24]: 0.917
- normalized growth [25]: 1.01
- normalized growth [26]: 1.01

From PubChem BioAssay AID1159580 (chemical genetic matrix, 2015)
